From PubChem
Hits are enriched below; roughly 1.4% of the tested compounds scored in any of these assays.
AID504770 – growth inhibitors of E. coli YBA685 in a screen for V. cholerae RctB (chromosome II replication) inhibitors | 130,000 compounds, 0.27% hits | E. coli YBA685 rctB-dependent plasmid, OD600 growth, 3 h; hits give low values | z-score (test concentration not listed); in the data active = z-score below about -2, passing the limit was not always enough
Mtb MbtI inh – blocks the Mycobacterium tuberculosis siderophore enzyme MbtI; inhibition, % (test concentration not listed); purified MbtI enzyme, fluorescence intensity read-out; P9WFX0; 100,000 compounds, 0.89% hits; in the data active = inhibition mostly above about 56%, no sharp cut-off; inactive = mostly below about 77%
MenB inh – Mtb MenB enzyme inhibition; P9WNP5; MenB enzyme assay, absorbance read-out; inhibition, % (concentration not given with the values); 100,000 compounds, 0.43% hits; in the data active = inhibition above about 21%, passing the limit was not always enough
Target sequence (P9WNP5 whole entry, looked up): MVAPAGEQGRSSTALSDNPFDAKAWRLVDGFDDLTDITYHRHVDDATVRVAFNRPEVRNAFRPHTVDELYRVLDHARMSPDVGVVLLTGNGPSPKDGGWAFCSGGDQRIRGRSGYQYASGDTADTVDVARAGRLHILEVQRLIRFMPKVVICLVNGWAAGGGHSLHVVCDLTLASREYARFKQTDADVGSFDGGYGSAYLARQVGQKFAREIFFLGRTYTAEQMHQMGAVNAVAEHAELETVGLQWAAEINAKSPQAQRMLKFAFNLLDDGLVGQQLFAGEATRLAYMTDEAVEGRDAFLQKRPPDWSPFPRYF
PV pol inh – poliovirus RNA polymerase inhibition; % elongation, % (compound at 16.7 µg/mL); P03300; poliovirus polymerase elongation, fluorescence polarization; hits give low values; 150,000 compounds, 0.66% hits; AID 588519; in the data active = % elongation below about 90%
* hit, by the source's call; . = not tested or not shown.

SMILES	AID504770	Mtb MbtI inh	MenB inh	PV pol inh
CCS(=O)(=O)n1nc(-c2ccco2)nc1SC	0.65	82.3*	-14.5	96.0
COc1cccc(-c2noc(N3CCC4(CC3)OCCO4)n2)c1	0.65	-5.2	-11.5	104.0
CC(C)n1c(SCC(=O)Nc2ccccc2)nc2ccccc2c1=O	0.75	-5.2	-7.7	97.0
O=C(Cn1c(=O)n(-c2ccccc2)c(=O)c2sccc21)NCc1ccco1	-0.25	-3.8	-9.4	101.0
CCN(Cc1ccncc1)Cn1c(=S)oc2ccccc21	0.75	74.8*	-7.2	102.0
O=C(COC(=O)c1cccc(O)c1)c1cccc(C(F)(F)F)c1	-0.75	-16.1	.	103.0
Cc1nc(Cc2nnc(SCC(=O)NC(C)(C)C)o2)cs1	-0.35	-6.8	-18.9	103.0
Cc1sc2nc3n(c(=O)c2c1-c1ccccc1)CCC3	-2.8	87.4	-19.4	76.0*
COCCCn1cnnc1SCC(=O)Nc1ccc(C)c(C)c1	-1.05	-18.4	-12.4	102.0
COC(=O)C1=C(Nc2ccccc2NC(=O)c2ccccc2C(=O)O)CSC1	-0.95	18.8	-7.4	105.0
O=C(CSc1nnnn1Cc1ccccc1)c1ccccc1	-0.05	-2.5	-27.8	101.0
Cc1nc(Cc2nnc(SCC(=O)NCC34CC5CC(CC(C5)C3)C4)o2)cs1	-2.85*	2.5	-17.3	108.0
CCCCCc1cc(C(=O)O)[nH]c1-c1ccccc1	-0.6	114.8	-15.8	104.0
CC(C)CN(C(=O)c1ccncc1)c1nc2ccccc2s1	-0.55	71.2*	-7.2	87.0*
CCOC(=O)c1c(-c2ccccc2)csc1NC(=O)c1cc(-c2ccc(F)cc2)on1	.	.	.	89.0*
N#C/C(C(N)=O)=C(/S)Nc1ccccc1	-3.8*	30.0	-16.2	101.0
COc1ccccc1/C(N)=N/O	-0.85	-7.1	17.2	103.0
Cc1ccc(C(=O)NC2(O)C(=O)c3ccccc3C2=O)cc1C	-1.55	.	.	.
O=C(c1ccccc1)N(Cc1ccco1)Cc1ccco1	-1.05	-1.7	-8.0	103.0
